HepG2 tox: kills HepG2 cells in TGF-b inhibitor counter-screen; AID 588856; Potency, µM (titrated, usually from 46.1 µM), inactives show at the top dose activity change, negative = cytotoxicity, actives largely listed as cytotoxic; HepG2 CAGA-GFP viability, ATP luminescence, 18 h; 410,000 tested, 0.76% active
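HepG2 CAGA-GFP cells (1000/well, DMEM with 1% FBS) received compound, then TGF-beta at 500 pg/mL final, and were incubated 18 hours at 37 degrees C. Viability was read by CellTiter-Glo luminescence. Media-only wells were set as complete cell-killing and DMSO as no toxicity.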
TDP1 cell CPT: DT40-hTDP1 cell growth loss with CPT; chicken DT40 Tdp1-/-;hTDP1 cells + 20 nM CPT, ATP luminescence, 48 h; Potency, µM (highest dose often 46.2 µM), for inactives: top-dose activity change, negative = growth inhibition, hits mostly inhibitors; 420,000 tested, 12% active; also: % is scaled to controls: 0 for no effect and ±100 for the full control effect; nearly all actives have a fitted effect of over 55% in size
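Chicken DT40 Tdp1-/- cells complemented with human TDP1, 400 cells/well, exposed to compounds plus 20 nM camptothecin for at least 48 h at 37 C; viability read as ATP content by CellTiter-Glo luminescence.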
DT40 TDP1 no CPT: qHTS for Inhibitors of human tyrosyl-DNA phosphodiesterase 1 (TDP1): qHTS in cells in absence of CPT | Potency, µM (series often up to 46.2 µM), without a hit: top-dose activity change, negative = growth inhibition, hits mostly inhibitors | DT40 Tdp1-/- hTDP1 cells, no CPT, ATP luminescence, 48 h | AID 686978, 2013 | 420,000 tested, 15% active; also: % is scaled to controls: 0 for no effect and ±100 for the full control effect; nearly all actives have a fitted effect of over 55% in size
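Readout: luminescence from CellTiter-Glo after 30 min in the dark at RT. Cells: DT40 Tdp1-/- with stable hTDP1, 400/well. Exposure: compounds alone, ≥48 hr, 37 °C.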
S2 tox: viability counter-screen for ATXN expression inhibitors. S2 cells (HEK-293 line with an ATXN2-luciferase reporter) viability, CellTiter-Fluor protease fluorescence, 24 h. Potency, µM (doses to about 56.7 µM), most hits filed as cytotoxic. 400,000 tested, 0.49% active. AID 651635; also: nearly all actives have a fitted effect of over 40% in size
ATXN2 expr inh: ATXN2 expression inhibition; HEK-293 ATXN2-luciferase reporter, luminescence, 24 h; Potency, µM (series often up to 57 µM), without a hit: at the highest dose activity change, negative = inhibition, hits mostly inhibitors; 360,000 tested, 0.72% active; AID 1745845; also: % is scaled to controls: 0 for no effect and ±100 for the full control effect; nearly all actives have a fitted effect of over 55% in size
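qHTS (up to 57 uM final) was run with 24 h compound exposure of reporter cells at 37 °C. Each well was multiplexed: SteadyGlo luminescence measured ATXN2-luciferase expression after a fluorogenic Gly-Phe-AFC viability readout (25 uM final).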
TGFb inhibitor: TGF-b pathway inhibition. HepG2 CAGA-GFP TGF-b/SMAD3 reporter, GFP fluorescence, 18 h; TGF-beta stimulated, 500 pg/mL final. Potency, µM (series often up to 46.1 µM), for the others: at the highest dose activity, negative = inhibition, most hits filed as inhibitors. 410,000 tested, 1.2% active. AID 588855; also: % is scaled to controls: 0 for no effect and ±100 for the full control effect; nearly all actives have a fitted effect of over 65% in size
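Smad-responsive CAGA-GFP expression was quantified in HEPG2 cells exposed to compounds and 500 pg/mL final TGF-beta for 18 h at 37 degrees C; unstimulated wells defined full inhibition.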
* hit, by the source's call; i = inactive; ? = inconclusive; · = no result shown; [ ] = dose if it differs, or a comment. Shown are actives, neighbours in structure and some others; about 17% of the full set was active somewhere. Calls follow the shape of the dose curve; as a rule, active = well fitted curve in the direction sought with a large enough effect; inconclusive = small, poorly fitted or top-dose-only effect, or another doubt; inactive = no such curve, though single readings can be large; an effect the other way counts as inactive or inconclusive. Potency is read from the fitted curve at half-maximal effect.

SMILES | HepG2 tox | TDP1 cell CPT | DT40 TDP1 no CPT | S2 tox | ATXN2 expr inh | TGFb inhibitor
O=C(NCc1ccc2c(c1)CCN2C(=O)c1ccc(F)cc1)c1ccc(Br)o1 | 1.6% | 5.17µM* | 4.11µM* | · | · | 40.3%
CC(C)CN1CCCC(N2CCN(c3cccc(Cl)c3)CC2)C1 (stereo not drawn) | -12.9% | 1.7% | -1.8% | i | -5.0% | 14.5%
CCOC(=O)C1CCCN(C(=O)c2ccccc2NS(=O)(=O)c2ccc(F)cc2)C1 (stereo not drawn) | -1.0% | -15.8% | -28.5% | i | -6.3% | -2.1%
CCNc1ccc(Br)cc(C(=O)/C=C/c2ccccc2Cl)c1=O | -61.1% | 9.2µM* | 10.3µM* | ? | 20µM* | 37.1%
FC(F)Sc1ccc(-n2cc(-c3ccc(Cl)cc3)[n+]3c2CCC3)cc1 | 10.8% | 9.2µM* | 8.2µM* | ? | -28.8% | 8.9%
O=C(c1ccoc1)N1CCOc2ccc(CN3CCC(Oc4cccnc4)CC3)cc2C1 | · | 2.6%[9.04 µM] | -29.4% | i | · | ·
Cc1nnc(N2CCC(C(=O)NC(C)C)CC2)c2nn(-c3ccccc3)c(C)c12 | -17.1% | -21.1% | -23.1% | i | -17.2% | -1.4%
CN1CCC(CN2c3ccccc3Sc3ccccc32)C1 (stereo not drawn) | · | 18.8µM* | 11.9µM* | · | · | ·
CC(C)c1ccc(C(=O)CC2(O)C(=O)N(CCc3ccccc3)c3ccc(Cl)cc32)cc1 (stereo not drawn) | -103.9% | ? | ? | ? | ? | 15.8µM*
CN(CC1CCOCC1)C(=O)CC1C(=O)NCCN1CC1CCCCC1 (stereo not drawn) | 10.9% | 4.2% | 11.7% | i | -26.5%[11.3 µM] | -8.8%
CC/C(=N\NC(=O)CCC(=O)NCc1ccccc1)c1ccc(O)cc1 | -43.3% | 2.91µM* | 4.11µM* | i | -25.4% | 1.2%
COc1cccc(NC(=O)c2ccccc2NS(C)(=O)=O)c1 | -3.6% | ? | 20.6µM* | i | 3.4% | -17.5%
COc1cc(S(=O)(=O)O)c(C)cc1N=Nc1c(O)ccc2cc(S(=O)(=O)O)ccc12 | 1.8% | -0.5% | ? | · | · | -10.6%
COc1ccc(CN2CCN(Cc3cccc(Oc4ccccc4)c3)CC2)c(OC)c1OC | -34.1% | ? | ? | i | -25.4% | ?
S=c1nc(-c2ccc(Br)cc2)oc2c1CCCC2 | -3.0% | 20.6µM* | -98.3% | i | 54.6% | -6.5%
N#Cc1ccccc1NC(=O)COc1ccccc1C(=O)Nc1ccccc1 | -25.4% | 15.8µM* | ? | i | -13.0% | -10.8%
COc1ccc(C(=O)Nc2nc3c(s2)CCc2cc(OC)ccc2-3)cc1 | -21.5% | 23.1µM* | 25.9µM* | ? | ? | -17.1%
CCOC(=O)C1CCCN(c2ncnc3c2oc2ccccc23)C1 (stereo not drawn) | -19.5% | ? | 13µM* | i | 3.0% | -26.6%
N#C/C(=C/c1ccc(O)cc1)c1nc(-c2ccc(-c3ccccc3)cc2)cs1 | -9.7% | ? | ? | i | -21.2% | 17.5%
CCOC(=O)c1nc(C)nc(Sc2n[nH]c(-c3cc(C(F)(F)F)cc(C(F)(F)F)c3)n2)c1C | -87.5% | ? | ? | ? | -37.9% | ?
O=C(NCc1ccccc1)C1Nc2ccc(OC(F)(F)F)cc2C2C=CCC12 (stereo not drawn) | -4.0% | 23.1µM* | ? | i | -16.2% | ?
CC(C)(C)c1ccc2c(c1)N(CC(=O)NCCCN1CCN(c3ccccc3F)CC1)C(=O)CO2 | -19.6% | ? | ? | · | · | ?
Cc1ccc(CNC(=O)c2ccccc2NC(=O)CN2CCN(C)CC2)cc1 | -24.9% | -1.2% | 0.9% | i | -4.1% | -14.1%
CCOc1ccc(Nc2ncnc3c2cnn3C)cc1 | -5.7% | ? | ? | i | 14.2% | 2.4%
